# Assay results published in PubChem BioAssay (NCATS).
# Values joined by “and” are separate entries in the source; they are usually repeats but may differ in a detail not shown here. Equal entries are not always repeated. Records with an inconclusive call do not appear. Active and inactive are the calls of the source. Unless noted, the call rests on the fitted dose curve; in most records, active means well fitted curve in either direction with a large enough effect (not every such curve was filed as active); inconclusive means small, poorly fitted or top-dose-only effect, or another doubt; inactive means flat fitted curve, though single readings scatter.
# Tests used:
# [1] = AP1 Signaling Pathway (AID 357); conditions: ME-180 AP-1-bla reporter, EGF-induced, beta-lactamase ratio, 5 h; further: on the % scale 0 is the no-effect control and ±100 the full control effect
# Method in brief: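 AP-1-bla ME-180 cells with beta-lactamase reporter under AP-1 response element, stimulated with EC50 EGF; compounds titrated, 5 hours at 37 degrees Celsius. CCF4 read at 460/530 nm ratio; positive and negative modulators judged by AC50.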
# [2] = molecular target: Cytochrome P450 1A2 (Homo sapiens) (UniProt P05177); assay: p450-cyp1a2 (AID 410; calls by dose curve; further: potency means the concentration at half of the fitted maximal effect;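 on activity change, negative = inhibition: -100% = full effect of reference inhibitor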); conditions: recombinant CYP1A2, luciferin-ME demethylation, luminescence; series mostly up to 57 µM
# Method in brief: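 Inhibition was calculated relative to 57 uM furafylline (full inhibition). The reaction used human CYP1A2 at 20nM with Luciferin-ME at its Km, 100uM, driven by an NADPH-regenerating system for 60 min at room temperature.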
# [3] = NFAT Signaling Pathway (AID 444); conditions: Jurkat NFAT-bla M1, carbachol, beta-lactamase ratio, 5 h;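 further: carbachol stimulus at about its EC50 of 1 µM final; on the % scale 0 is the no-effect control and ±100 the full control effect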
# Method in brief: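 Jurkat cells with NFAT-driven β-lactamase reporter and co-expressed M1 receptor, stimulated with carbachol (final 1 uM, ~EC50), compound titration, 5 h at 37 °C. CCF4 loaded 1 h at RT; 460/530 nm ratio gave %activity and AC50.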
# [4] = Stat Signaling Pathway (AID 446); conditions: ME-180 (cervical carcinoma) SIE beta-lactamase reporter, IL-6 stimulated, 5 h;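 further: ME-180 cervical cancer cells given 40 pM IL-6 alongside compound; SIE-controlled beta-lactamase reporter measured as 460/530 nm FRET emission ratio; on the % scale 0 is the no-effect control and ±100 the full control effect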
# Method in brief: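 IL-6/STAT signaling read in ME-180 cells via an SIE beta-lactamase reporter. Stimulus was 40 pM IL-6 (its AC50) for 5 hrs, so both activation and inhibition register.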
# [5] = molecular target: Glucocorticoid receptor (Homo sapiens) (UniProt P04150); assay: GR-GFP Redistribution (AID 450;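 active means compounds whose dose series gives a full or clear partial fitted curve of increased nuclear translocation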; further: potency means the concentration at half of the fitted maximal effect); conditions: U2OS GR-GFP nuclear translocation, laser cytometry, 2 h
# [6] = molecular target: Glucocorticoid receptor (Homo sapiens) (UniProt P04150); assay: GR-EFC Redistribution (AID 451; calls by dose curve; further: potency means the concentration at half of the fitted maximal effect); conditions: CHO-K1 GR-EFC translocation, beta-gal luminescence, 2 h
# Method in brief: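 CHO-K1 cells expressing nuclear EA and GR-ED fragments of b-gal; compounds titrated up to 46 uM final, 2 h at 37 C. GR nuclear translocation read as complemented b-gal luminescence after 1 h RT detection.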
# [7] = molecular target: Mitogen-activated protein kinase 10 (Mus musculus) (UniProt Q61831); assay: JNK3 AlphaScreen Assay (AID 530); conditions: JNK3 lysate, c-Jun phosphorylation; series mostly up to 57.1 µM;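 further: kinase came from lysate of stimulated human HepG2 cells; signal reports phosphorylation of biotinylated GST-cJun 1-79 at Ser73 with 10 µM ATP; on the % scale 0 is the no-effect control and ±100 the full control effect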
# Method in brief: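 qHTS format: compounds tested as titrations against IL-1beta/TNF-alpha-activated HepG2 lysate JNK3 with biotin-GST-cJun substrate and 10 uM ATP at room temperature. Loss of anti-phospho-cJun AlphaScreen signal indicates inhibition.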
# [8] = molecular target: 3',5'-cyclic-AMP phosphodiesterase 4B (Homo sapiens) (UniProt Q07343); assay: qHTS Assay for Inhibitors of PDE-IV (AID 607; active means well fitted activation curve with a large enough effect in the main read-out, with a control signal flat, not every such curve was filed as active; further: % of control where 0% means no effect); conditions: HEK293 ACTOne CNG channel cells, membrane potential fluorescence; series mostly up to 22.9 µM
# Method in brief: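 Live HEK293 cells with a modified cyclic nucleotide-gated (CNG) channel report intracellular cAMP via membrane-potential dye fluorescence (ex 535/em 590 nm). Endogenous PDE-IV was targeted. Compounds were tested at up to 22.9 uM final; RO 20-1724 100 uM served as control.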
# [9] = molecular target: Pyruvate kinase (Leishmania mexicana) (UniProt Q27686); assay: qHTS Validation Assay for Inhibitors of Leishmania Mexicana Pyruvate Kinase (AID 945; active means well fitted curve in the direction sought with a large enough effect; an effect the other way counts as inactive or inconclusive;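 further: 0% = DMSO only neutral control wells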); conditions: purified L. mexicana pyruvate kinase, enzyme activity, E451W mutant enzyme; series mostly up to 57.5 µM
# Method in brief: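 Eight-point qHTS titrations in triplicate, data normalized to DMSO neutral control. Reaction: 0.2 nM LmPYK E451W mutant, 0.5 mM PEP, 0.1 mM ADP, 7 mM MgCl2, pH 7.2, one hour at room temperature; luminescent ATP detection.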
# [10] = molecular target: Alpha-galactosidase A (Homo sapiens) (UniProt P06280); assay: Counterscreen for Glucocerebrosidase Inhibitors: qHTS Assay for Human alpha-Galactosidase at pH 4.5 (AID 992; active means well fitted curve in the direction sought with a large enough effect; an effect the other way counts as inactive or inconclusive; further: 0% is about no effect); conditions: purified enzyme, fluorogenic substrate; series mostly up to 76.9 µM
# Method in brief: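 Read-out is 4-methylumbelliferone fluorescence (365 nm excitation, 440 nm emission) after a pH 10 NaOH/glycine stop. Reactions held 2 nM enzyme and 80 uM substrate at pH 4.5 for 20 min at room temperature.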
# [11] = molecular target: alpha-glucosidase (Oryza sativa, rice) (UniProt Q653V4); assay: Counterscreen for Glucocerebrosidase Inhibitors: qHTS Assay for Rice alpha-Glucosidase at pH 5.0 (AID 997; active means well fitted curve in the direction sought with a large enough effect; an effect the other way counts as inactive or inconclusive;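 further: 0% = full activity with enzyme and -100% = basal without enzyme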); conditions: rice alpha-glucosidase enzyme activity; series mostly up to 76.9 µM
# Method in brief: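 Rice alpha-glucosidase (4 nM final) with 400 uM 4-methylumbelliferyl-alpha-D-glucopyranoside in citrate buffer pH 5.0, 20 min at room temperature, stopped at pH 10; fluorescence 365/440 nm, compounds 0.7 nM–77 uM, AC50 from Hill fits.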
# [12] = qHTS Assay for Lipid Storage Modulators (AID 1519; calls by dose curve); conditions: Drosophila S3 cells, BODIPY lipid droplet/cell ratio, laser cytometry, cells loaded with oleic acid; for activity change, negative = inhibition: at 25.7 µM (top of the series)
# Method in brief: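 Cells seeded at 5,000 per well were treated with compounds over a concentration series and loaded with oleic acid (400 uM, as added). Lipid droplet fluorescence (488 nm excitation, 500-530 nm channel) was read by laser-scanning cytometry and normalized to 20 uM Triacsin C.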
# [13] = molecular target: Pyruvate kinase PKM (Homo sapiens) (UniProt P14618); assay: qHTS Assay for Activators of Human Muscle Pyruvate Kinase (AID 954; active means well fitted curve in the direction sought with a large enough effect, not every such curve was filed as active;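 further: 0% = uninhibited enzyme and -100% = no enzyme or full thiadiazolimine inhibition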); conditions: purified human muscle pyruvate kinase, luciferase-coupled luminescence, 1 h; series mostly up to 57.5 µM
# Method in brief: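 Enzyme was run at intermediate activity so both inhibitors and activators could be detected. ATP formed from ADP and PEP by 0.1 nM human PKM2 during a 1 h room-temperature incubation was quantified by coupled luciferase luminescence.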
# [14] = molecular target: ATP-dependent 6-phosphofructokinase (Trypanosoma brucei brucei) (UniProt O15648); assay: qHTS Assay to Find Inhibitors of T. brucei phosphofructokinase: hit validation (AID 492961; active means well fitted curve in the direction sought with a large enough effect; an effect the other way counts as inactive or inconclusive); conditions: T. brucei PFK, ADP-Glo luminescence; series mostly up to 24.3 µM
# Method in brief: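 Inhibition of parasite PFK is measured as reduced ADP formation, quantified via luciferase after ATP depletion. Assay used 0.1 mM ATP, 0.5 mM F6P, 1.25 nM enzyme, 45 min incubation.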
# [15] = molecular target: Luciferin 4-monooxygenase (Photinus pyralis) (UniProt P08659); assay: Biochemical firefly luciferase enzyme assay for NPC (AID 624030; active means well fitted curve in the direction sought with a large enough effect; an effect the other way counts as inactive or inconclusive;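 further: purified P. pyralis luciferase at 10 nM with luciferin and ATP substrate; 0% = DMSO and -100% = full luciferase inhibition by PTC124 control; nearly all actives have a fitted effect of over 70% in size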); conditions: purified P. pyralis luciferase, luminescence, 5 min; series mostly up to 58.6 µM
# Method in brief: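 Purified P. pyralis luciferase at 10 nM in 50 mM Tris Acetate (final), luminescence read within 5 minutes of enzyme addition to compounds. Activity normalised to PTC124 versus DMSO; concentration-response curves classed by r2, magnitude and activity.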
# [16] = qHTS profiling for inhibitors of Plasmodium falciparum proliferation (AID 504749; active means well fitted curve in the direction sought with a large enough effect; an effect the other way counts as inactive or inconclusive;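 further: 0% = DMSO vehicle and full inhibition = artemisinin control; nearly all actives have a fitted effect of over 60% in size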); conditions: P. falciparum in erythrocytes, SYBR Green DNA, 72 h, at 28.7 µM (top of the series)
# Method in brief: (§1)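 Readout was DNA-dye fluorescence from lysed cultures, ex 485/em 535 nm. Parasitized red cells had grown 72 h with compound; data scaled between 0.29 uM artemisinin and DMSO wells and corrected using vehicle-only plates.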
# [17] = system: AS120; assay: as above; conditions: P. falciparum in erythrocytes, SYBR Green DNA, 72 h; series mostly up to 28.7 µM
# Method in brief: as §1
# [18] = system: CP250; assay: as above; conditions: P. falciparum in erythrocytes, SYBR Green DNA, 72 h; series mostly up to 12.8 µM
# Method in brief: as §1
# [19] = molecular target: Ubiquitin carboxyl-terminal hydrolase 1 (Homo sapiens) (UniProt O94782); assay: Inhibitors of USP1/UAF1: Pilot qHTS (AID 504865; active means well fitted curve in the direction sought with a large enough effect; an effect the other way counts as inactive or inconclusive;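 further: rhodamine fluorescence freed from ubiquitin-rhodamine substrate followed over time; top concentration of the series differs between compounds; on the % scale 0 is the no-effect control and ±100 the full control effect; nearly all actives have a fitted effect of over 35% in size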); conditions: purified USP1/UAF1, Ub-rhodamine cleavage fluorescence; series mostly up to 54.9 µM
# Method in brief: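 USP1/UAF1 complex at 1 nM preincubated 15 min at room temperature with compound, then Ub-Rho substrate added at 150 nM final. Fluorescence (480/540 nm) read kinetically in 50 mM HEPES pH 7.8, 0.5 mM EDTA, 1 mM TCEP, 0.1 mg/ml BSA, 0.01% Tween-20.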
# [20] = at 7.69 µM (top of the series) unless noted
# [21] = measured here: cell count channel max response
# [22] = measured here: lipid channel max response
# Chain of Pyruvate kinase (Leishmania mexicana) (Q27686 2-499 E452W): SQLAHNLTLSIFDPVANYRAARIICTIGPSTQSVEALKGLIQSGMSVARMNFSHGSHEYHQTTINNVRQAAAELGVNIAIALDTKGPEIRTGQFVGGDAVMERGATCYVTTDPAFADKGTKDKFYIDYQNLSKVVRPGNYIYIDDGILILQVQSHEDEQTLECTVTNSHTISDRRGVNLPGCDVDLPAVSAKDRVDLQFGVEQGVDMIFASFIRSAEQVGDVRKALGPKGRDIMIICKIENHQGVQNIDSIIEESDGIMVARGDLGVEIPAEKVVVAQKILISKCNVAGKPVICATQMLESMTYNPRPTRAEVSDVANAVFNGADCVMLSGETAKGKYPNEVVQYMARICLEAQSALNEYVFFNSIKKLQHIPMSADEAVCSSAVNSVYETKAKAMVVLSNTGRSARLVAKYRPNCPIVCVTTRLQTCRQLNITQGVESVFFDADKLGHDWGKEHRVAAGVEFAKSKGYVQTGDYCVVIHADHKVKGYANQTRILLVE
# Chain of 3',5'-cyclic-AMP phosphodiesterase 4B (Homo sapiens) (Q07343 whole entry, looked up): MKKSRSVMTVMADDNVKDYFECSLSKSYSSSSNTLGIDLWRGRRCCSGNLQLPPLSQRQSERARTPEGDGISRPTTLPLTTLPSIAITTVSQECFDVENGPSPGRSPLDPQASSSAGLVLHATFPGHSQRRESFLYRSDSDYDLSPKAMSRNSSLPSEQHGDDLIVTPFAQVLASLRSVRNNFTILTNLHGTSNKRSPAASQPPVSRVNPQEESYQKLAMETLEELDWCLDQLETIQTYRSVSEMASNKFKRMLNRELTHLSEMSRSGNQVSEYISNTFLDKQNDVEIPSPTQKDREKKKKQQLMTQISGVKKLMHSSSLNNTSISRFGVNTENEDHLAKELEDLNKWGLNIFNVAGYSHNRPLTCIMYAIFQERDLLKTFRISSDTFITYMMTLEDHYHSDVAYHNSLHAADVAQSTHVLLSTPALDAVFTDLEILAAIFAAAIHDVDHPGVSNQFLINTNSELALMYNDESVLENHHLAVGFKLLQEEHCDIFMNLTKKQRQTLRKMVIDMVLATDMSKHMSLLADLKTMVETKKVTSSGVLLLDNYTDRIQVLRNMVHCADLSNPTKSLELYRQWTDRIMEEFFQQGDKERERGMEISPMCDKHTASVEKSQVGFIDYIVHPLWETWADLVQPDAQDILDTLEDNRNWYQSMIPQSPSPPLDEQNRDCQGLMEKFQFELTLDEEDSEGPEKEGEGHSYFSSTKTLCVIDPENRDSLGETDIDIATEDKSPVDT
# Chain of Glucocorticoid receptor (Homo sapiens) (P04150 whole entry, looked up, the tested form may be a part): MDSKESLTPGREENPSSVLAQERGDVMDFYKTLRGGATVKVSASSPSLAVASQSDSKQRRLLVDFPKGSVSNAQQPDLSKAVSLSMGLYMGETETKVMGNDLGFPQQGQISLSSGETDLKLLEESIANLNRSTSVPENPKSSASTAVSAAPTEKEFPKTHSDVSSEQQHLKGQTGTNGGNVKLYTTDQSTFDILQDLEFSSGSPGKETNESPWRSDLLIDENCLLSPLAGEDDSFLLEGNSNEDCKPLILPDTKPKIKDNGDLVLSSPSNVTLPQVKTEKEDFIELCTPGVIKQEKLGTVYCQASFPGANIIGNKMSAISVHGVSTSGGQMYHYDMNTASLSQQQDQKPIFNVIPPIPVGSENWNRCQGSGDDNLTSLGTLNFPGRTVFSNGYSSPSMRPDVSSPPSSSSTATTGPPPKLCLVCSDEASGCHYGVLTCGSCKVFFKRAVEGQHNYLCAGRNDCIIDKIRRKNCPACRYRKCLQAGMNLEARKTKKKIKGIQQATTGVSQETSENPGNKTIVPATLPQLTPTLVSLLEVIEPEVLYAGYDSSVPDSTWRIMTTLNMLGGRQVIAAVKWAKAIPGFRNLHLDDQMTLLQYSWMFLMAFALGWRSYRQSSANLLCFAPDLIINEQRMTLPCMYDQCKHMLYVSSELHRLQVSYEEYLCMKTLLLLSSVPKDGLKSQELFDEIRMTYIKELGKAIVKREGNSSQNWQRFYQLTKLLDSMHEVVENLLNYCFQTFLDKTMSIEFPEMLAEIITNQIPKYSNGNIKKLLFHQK
# Chain of Alpha-galactosidase A (Homo sapiens) (P06280 whole entry, looked up): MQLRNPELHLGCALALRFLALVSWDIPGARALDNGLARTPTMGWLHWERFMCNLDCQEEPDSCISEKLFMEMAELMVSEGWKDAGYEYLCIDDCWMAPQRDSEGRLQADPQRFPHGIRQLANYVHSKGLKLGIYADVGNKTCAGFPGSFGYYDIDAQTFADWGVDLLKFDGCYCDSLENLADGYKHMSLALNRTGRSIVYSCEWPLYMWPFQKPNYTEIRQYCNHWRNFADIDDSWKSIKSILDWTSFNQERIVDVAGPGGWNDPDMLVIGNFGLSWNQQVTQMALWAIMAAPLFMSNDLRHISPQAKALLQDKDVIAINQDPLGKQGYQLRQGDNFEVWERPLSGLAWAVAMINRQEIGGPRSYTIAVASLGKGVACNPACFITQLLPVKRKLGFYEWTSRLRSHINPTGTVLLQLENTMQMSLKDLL
# Chain of Cytochrome P450 1A2 (Homo sapiens) (P05177 whole entry, looked up): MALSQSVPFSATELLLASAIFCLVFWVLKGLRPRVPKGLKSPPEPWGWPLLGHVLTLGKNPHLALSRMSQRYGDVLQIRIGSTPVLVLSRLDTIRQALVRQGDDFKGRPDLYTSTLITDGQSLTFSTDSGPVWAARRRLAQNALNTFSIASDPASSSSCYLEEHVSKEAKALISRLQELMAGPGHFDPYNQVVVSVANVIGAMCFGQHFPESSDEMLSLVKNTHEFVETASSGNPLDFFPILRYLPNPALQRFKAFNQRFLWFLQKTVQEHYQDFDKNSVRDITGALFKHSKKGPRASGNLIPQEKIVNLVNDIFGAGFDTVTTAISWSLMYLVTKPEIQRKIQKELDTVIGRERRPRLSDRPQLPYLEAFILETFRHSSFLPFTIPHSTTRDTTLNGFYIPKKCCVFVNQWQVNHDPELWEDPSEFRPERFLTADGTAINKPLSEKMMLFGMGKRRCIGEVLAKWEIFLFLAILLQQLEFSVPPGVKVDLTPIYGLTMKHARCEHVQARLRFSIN
# Chain of Pyruvate kinase PKM (Homo sapiens) (P14618 whole entry, looked up): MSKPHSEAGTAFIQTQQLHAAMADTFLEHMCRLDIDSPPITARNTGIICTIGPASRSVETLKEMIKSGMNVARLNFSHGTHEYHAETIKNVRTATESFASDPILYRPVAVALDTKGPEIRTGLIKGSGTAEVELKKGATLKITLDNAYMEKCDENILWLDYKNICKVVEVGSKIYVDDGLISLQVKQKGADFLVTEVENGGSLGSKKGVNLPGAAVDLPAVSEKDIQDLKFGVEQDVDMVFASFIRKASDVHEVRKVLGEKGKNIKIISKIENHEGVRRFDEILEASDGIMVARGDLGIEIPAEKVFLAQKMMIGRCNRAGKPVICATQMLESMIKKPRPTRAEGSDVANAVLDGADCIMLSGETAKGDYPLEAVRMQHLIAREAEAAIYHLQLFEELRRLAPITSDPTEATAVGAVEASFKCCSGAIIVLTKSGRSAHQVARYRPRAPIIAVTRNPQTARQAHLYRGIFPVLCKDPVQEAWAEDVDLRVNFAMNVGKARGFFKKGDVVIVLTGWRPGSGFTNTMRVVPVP
# Chain of Luciferin 4-monooxygenase (Photinus pyralis) (P08659 whole entry, looked up): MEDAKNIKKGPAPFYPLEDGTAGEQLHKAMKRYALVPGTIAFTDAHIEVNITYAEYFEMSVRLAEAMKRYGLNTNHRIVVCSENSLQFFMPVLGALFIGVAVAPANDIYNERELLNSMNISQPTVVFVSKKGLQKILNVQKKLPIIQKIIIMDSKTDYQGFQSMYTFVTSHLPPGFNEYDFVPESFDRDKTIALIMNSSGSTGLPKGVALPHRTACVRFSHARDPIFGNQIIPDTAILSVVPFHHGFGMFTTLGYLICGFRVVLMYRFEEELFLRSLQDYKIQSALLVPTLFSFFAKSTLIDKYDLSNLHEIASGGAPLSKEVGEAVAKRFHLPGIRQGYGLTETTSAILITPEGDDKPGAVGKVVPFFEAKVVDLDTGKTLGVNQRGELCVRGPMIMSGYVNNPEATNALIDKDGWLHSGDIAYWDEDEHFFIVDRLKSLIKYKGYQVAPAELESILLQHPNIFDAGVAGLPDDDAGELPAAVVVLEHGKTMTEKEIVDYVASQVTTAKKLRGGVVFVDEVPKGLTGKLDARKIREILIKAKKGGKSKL
# Chain of ATP-dependent 6-phosphofructokinase (Trypanosoma brucei brucei) (O15648 whole entry, looked up): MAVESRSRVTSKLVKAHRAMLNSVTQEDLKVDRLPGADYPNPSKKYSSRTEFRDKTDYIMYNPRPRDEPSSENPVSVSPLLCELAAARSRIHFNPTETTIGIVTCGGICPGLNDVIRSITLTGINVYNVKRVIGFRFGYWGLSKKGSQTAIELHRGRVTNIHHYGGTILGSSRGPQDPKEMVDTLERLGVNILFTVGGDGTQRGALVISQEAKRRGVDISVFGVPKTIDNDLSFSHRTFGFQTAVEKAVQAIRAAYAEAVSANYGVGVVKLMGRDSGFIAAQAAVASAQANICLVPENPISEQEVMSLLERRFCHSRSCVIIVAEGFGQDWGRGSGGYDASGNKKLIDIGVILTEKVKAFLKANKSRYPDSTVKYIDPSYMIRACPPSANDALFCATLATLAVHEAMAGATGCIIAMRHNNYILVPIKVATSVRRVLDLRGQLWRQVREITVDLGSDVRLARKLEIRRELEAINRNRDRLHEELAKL
compound,measurement,setting,value
C[C@@H](COc1ccccc1)N(CCCl)Cc1ccccc1,"activity change, negative = inhibition",[1]; at 17.2 µM (top of the series),-0.257% (inactive)
same,"activity change, negative = inhibition",[1]; at 38 µM (top of the series),0.967% (inactive)
same,Potency,[2],12.6 µM (active)
same,"activity change, negative = inhibition",[3]; at 17.2 µM (top of the series),-10.8% (inactive)
same,"activity change, negative = inhibition",[3]; at 38 µM (top of the series),-22.8% (inactive)
same,"activity, negative = inhibition",[4]; [20],1.89% [at 17.2 µM] (inactive)
same,Potency,[5],> 46 µM (inactive) and > 20.6 µM (inactive)
same,Potency,[6],> 46 µM (inactive) and > 20.6 µM (inactive)
same,Potency,[7],inactive
same,Potency,[8],inactive
same,outcome,[9],inactive
same,outcome,[10],inactive
same,outcome,[11],inactive
same,"activity change, negative = inhibition",[12],0.574% (inactive)
same,max response,[12]; [21],-7.22%
same,max response,[12]; [22],-6.85%
CC(=O)OCC1=C(C(=O)O)N2C(=O)[C@@H](NC(=O)CSc3ccncc3)[C@@H]2SC1,"activity change, negative = inhibition",[1]; at 17.2 µM (top of the series),9.51% (inactive)
same,"activity change, negative = inhibition",[1]; at 38 µM (top of the series),11% (inactive)
same,Potency,[2],inactive
same,"activity change, negative = inhibition",[3]; at 17.2 µM (top of the series),7.12% (inactive)
same,"activity change, negative = inhibition",[3]; at 38 µM (top of the series),4.33% (inactive)
same,"activity, negative = inhibition",[4]; at 17.2 µM (top of the series),8.61% (inactive)
same,"activity, negative = inhibition",[4]; at 38 µM (top of the series),-9.45% (inactive)
same,Potency,[5],> 46 µM (inactive) and > 20.6 µM (inactive)
same,Potency,[6],> 46 µM (inactive) and > 20.6 µM (inactive)
same,Potency,[7],inactive
same,Potency,[8],inactive
same,outcome,[9],inactive
same,outcome,[13],inactive
same,outcome,[10],inactive
same,outcome,[11],inactive
same,"activity change, negative = inhibition",[12],-4.27% (inactive)
same,max response,[12]; [21],-7.14%
same,max response,[12]; [22],-13.2%
same,outcome,[14],inactive
same,outcome,[15],inactive
same,"activity, negative = inhibition",[16]; parasite line A,-4.5% (inactive)
same,"activity, negative = inhibition",[16]; parasite line B,-4.99% (inactive)
same,Potency,[17],inactive
same,Potency,[18],inactive
CC(C)NC[C@H](O)c1cc(O)cc(O)c1,"activity change, negative = inhibition",[1]; at 17.2 µM (top of the series),-17.9% (inactive)
same,"activity change, negative = inhibition",[1]; at 38 µM (top of the series),-18.1% (inactive)
same,Potency,[2],inactive
same,"activity change, negative = inhibition",[3]; at 17.2 µM (top of the series),-4.38% (inactive)
same,"activity change, negative = inhibition",[3]; at 38 µM (top of the series),2.58% (inactive)
same,"activity, negative = inhibition",[4]; [20],14.6% [at 17.2 µM] (inactive)
same,Potency,[7],inactive
same,Potency,[8],inactive
same,outcome,[9],inactive
same,outcome,[13],inactive
same,outcome,[10],inactive
same,outcome,[11],inactive
same,"activity change, negative = inhibition",[12],-2.07% (inactive)
same,max response,[12]; [21],14.3%
same,max response,[12]; [22],12.4%
same,outcome,[14],inactive
same,Potency,[19],inactive
same,outcome,[15],inactive
same,"activity, negative = inhibition",[16]; parasite line A,15.2% (inactive)
same,"activity, negative = inhibition",[16]; parasite line B,4.36% (inactive)
same,Potency,[17],inactive
same,Potency,[18],inactive
C[C@@H](C[N+](C)(C)C)OC(N)=O,"activity change, negative = inhibition",[1]; at 17.2 µM (top of the series),2.54% (inactive)
same,"activity change, negative = inhibition",[1]; at 38 µM (top of the series),13.3% (inactive)
same,Potency,[2],inactive
same,"activity change, negative = inhibition",[3]; at 17.2 µM (top of the series),9.21% (inactive)
same,"activity change, negative = inhibition",[3]; at 38 µM (top of the series),17.1% (inactive)
same,"activity, negative = inhibition",[4]; [20],-3.42% [at 17.2 µM] (inactive)
same,Potency,[5],> 46 µM (inactive) and > 20.6 µM (inactive)
same,Potency,[6],> 46 µM (inactive) and > 20.6 µM (inactive)
same,Potency,[7],inactive
same,Potency,[8],inactive
same,outcome,[9],inactive
same,outcome,[13],inactive
same,outcome,[10],inactive
same,outcome,[11],inactive
same,"activity change, negative = inhibition",[12],-1.39% (inactive)
same,max response,[12]; [21],-0.356%
same,max response,[12]; [22],-3.27%
same,Potency,[19],inactive
